# Compound activity as filed in PubChem.
# aSyn UTR act = Activators via SNCA 5'UTR binding, MLPCN | alpha-synuclein 5'UTR reporter, activators screen | activity score, % (tested at 7.5 µM), hits read low | 300,000 compounds, 7.1% hits; in the data active = activity score below about -60%
# An asterisk follows results filed as active. These entries were drawn from the full list.
SMILES,aSyn UTR act
CC(=O)Nc1ccc(NC(=O)c2cc(-c3ccc(C)c(C)c3O)n[nH]2)cc1,-169.7*
CSCc1nc2sc(C(=O)Nc3nc(C)cs3)c(C)c2c(=O)[nH]1,-92.4*
O=[N+]([O-])c1cccc(N/N=C/c2ccc(N3CCOCC3)cc2)c1,-225.0*
CCCOc1ccc(/C=N/Nc2ccccc2[N+](=O)[O-])c(OCCC)c1,-133.3*
CCOc1ccc(-n2c(SCC(=O)Nc3ccc(Br)cc3)nc3n[nH]c(C)c3c2=N)cc1,81.5
Cc1ccc(NC(=O)CN(C)S(=O)(=O)c2cccs2)cc1F,-63.8*
CC(C)(C)n1nc(-c2ccc(F)cc2)c2c(N)ncnc21,70.9
Nc1ccccc1C(=O)NNC1=C(C(=O)C(F)(F)F)CCC1,-277.8*
O=C(Nc1ccc(CN2CCCCC2)cc1)c1sc2ccccc2c1Cl,-158.7*
CCCCOC(=O)N/N=C/C=C/c1ccccc1,-87.5*
CCCOC(=O)c1ccc(NC(=O)C2C3CCC(C3)C2C(=O)O)cc1 (stereo unspecified),-85.3*
Cc1ccccc1NC(=O)c1cc2ccccc2o1,-171.5*
Cc1nn(-c2ccccc2)c2c1C(O)n1c(nc3ccccc31)S2 (stereo unspecified),-67.2*
CNC(=O)c1ccc(-c2ccc(F)cc2)s1,-101.4*
O=C(Nc1ccc2nc(C3CC3)n(Cc3ccccc3)c(=O)c2c1)C1CC1,-251.3*
O=C(Cc1ccccc1)Nc1cc2c(cc1Cl)OCCCO2,-146.9*
CCOC(=O)Nc1nnc(/C=C/c2ccc(OC)cc2)s1,-94.2*
O=C(Nc1ccc(Br)cc1)c1cnc[nH]1,-107.1*
CC(=O)c1cccc(NC(=S)NC(=O)c2cccc(C)c2)c1,-145.2*
CC1=C([N+](=O)[O-])C(c2cccc(Br)c2)C2=C(N1)c1ccccc1C2=O (stereo unspecified),89.8
CCOc1ccc(C(=O)Nc2nnn(CC)n2)cc1,-86.0*
Cc1ccc(S(=O)(=O)c2nc(S(C)(=O)=O)sc2N2CCOCC2)cc1,-71.6*
CN(C)S(=O)(=O)c1cccc(NC(=S)N/N=C/c2cc(Br)ccc2O)c1,69.4
Cc1ccc(NC(=O)Nc2cccc([N+](=O)[O-])c2)cc1F,-87.3*
Cc1cccc(/C(N)=N/OC(=O)c2ccco2)c1,-108.8*
SMILES,aSyn UTR act
COc1ccc(C2=NN(S(C)(=O)=O)C(c3cccs3)C2)cc1 (stereo unspecified),-94.8*
CCOCc1nnc(NC(=O)c2ccc(OC)cc2)s1,-72.7*
Clc1ccc(-c2ccc(CNCC3CCCO3)o2)cc1 (stereo unspecified),-67.4*
Cc1occc1C(=O)NCCc1cccc(Cl)c1,-81.5*
O=C(c1ccco1)N1CCN(Cc2ccc(F)cc2Cl)CC1,-157.6*
O=C(N/N=C/c1ccc(OCC(=O)N2CCCCC2)cc1)c1ccccc1O,-74.1*
COC(=O)c1c(C)[nH]c(C(=O)/C=C/c2cccc(Cl)c2)c1C,-232.1*
CCN1/C(=C/C=C/c2oc3ccc(-c4ccccc4)cc3[n+]2CC)Oc2ccc(-c3ccccc3)cc21,140.4
O=C(NC(=S)Nc1ccccn1)c1ccc([N+](=O)[O-])cc1,-118.9*
Cc1c(C(=O)NCc2ccc3c(c2)OCO3)oc2ccc(S(=O)(=O)N3CCCCCC3)cc12,60.3
COc1cccc(C(=O)NC(=O)Nc2cc(C)on2)c1,-93.8*
ClC1(Cl)CC1CSc1nnc(-c2ccncc2)o1 (stereo unspecified),-66.0*
N/C(=N\OC(=O)c1ccco1)c1ccccc1,-275.0*
Cc1cc(C(=O)COC(=O)c2ccc(Cl)c(S(N)(=O)=O)c2)c(C)n1C1CC1,-142.8*
CCn1nc(C)c(/C=N/NC(=O)c2c[nH]c3ccccc23)c1C,-175.0*
O=C(/C=C/c1ccccc1)c1ccccn1,-134.9*
Cc1cc(C)cc(C(=O)NC(=S)Nc2ccc(-c3cc4ccccc4oc3=O)cc2)c1,96.8
Cc1ccc(NC(=O)Nc2ccc3c(c2)CCC3)cc1,-123.7*
Cc1sc(NC(=O)c2ccc(Br)s2)c(C(N)=O)c1C,-224.6*
CCCN(C(=O)c1cccs1)c1nnc(-c2ccncc2)s1,-99.8*
CC1CCCC(C)N1C(=O)c1cc(-c2ccc(Cl)c(Cl)c2)on1 (stereo unspecified),-173.5*
CN(C)c1ncnc2c1ncn2C1OC(CO)C(O)C1O (stereo unspecified),108.0
C#CCOc1ccc(C2C3=C(COC3=O)Nc3cc4c(cc32)OCO4)cc1OC (stereo unspecified),132.0
CCCC(=O)Nc1ccc(-c2nc3cc(C)c(C)cc3o2)cc1,-110.4*
COc1ccc(OC)c2nc(-c3ccc4c(c3)OCO4)ccc12,-89.5*
SMILES,aSyn UTR act
Cc1ccc(C(=O)NC(C)C2CC3CCC2C3)c(C)c1 (stereo unspecified),-101.8*
Fc1ccc(CNc2ncnc3c2cnn3-c2ccccc2)cc1,-70.9*
O=C(C[n+]1cc(-c2ccc(F)cc2)n2c1CCC2)N1c2ccccc2Sc2ccccc21,-180.6*
COc1ccccc1CCC(=O)Nc1ncc(C)s1,-82.5*
O=C(Nc1nnc(C2CCCCC2)s1)c1ccco1,-177.9*
O=C(Nc1cccc(F)c1)Nc1ccc(Cl)cn1,-135.3*
COc1ccccc1CCC(=O)Nc1nc2ccccc2[nH]1,-223.0*
CCS(=O)(=O)n1nc(-c2ccccc2)nc1NCc1ccco1,-70.7*
CCCn1c(=N)c(C(=O)NC2CCCC2)cc2c(=O)n3cccc(C)c3nc21,-67.0*
O=[N+]([O-])c1ccc(Cl)c(/C=N/n2c(-c3ccncc3)n[nH]c2=S)c1,-77.7*
O=C(Nc1nc2ccccc2s1)c1ccc(Cl)s1,-170.3*
C=CCSc1n[nH]c(-c2ccccc2)n1,-100.3*
COc1ccc(CNc2cc(C)ccn2)cc1,-104.0*
Cc1ccc(Cn2nc(C)cc2C(=O)Nc2ccccc2Cl)cc1,-151.5*
COc1ccc2oc3ccc(OC)cc3c(=O)c2c1,-189.5*
CC1=CC(=C2C(=O)c3ccccc3C2=O)C=C(C)O1,-128.6*
CC(C)c1nnc(NC(=O)c2cccs2)s1,-102.0*
Cc1ccc(C2=NNC(C(O)C(O)C(O)C(O)CO)S2)cc1 (stereo unspecified),-103.2*
COc1ccc(CNC(=O)c2c(C)oc3c2C(=O)c2ccccc2C3=O)cc1,102.8
CN1CCc2c(sc(/N=C/c3c[nH]c4ccccc34)c2C#N)C1,-67.7*
CC(C)(C)S(=O)(=O)Cc1nc(-c2ccc(Cl)c(Cl)c2)cs1,-67.1*
O=c1[nH]c2ccccc2nc1/C=C/c1ccc(Cl)cc1,-227.2*
CCc1ccc(-c2csc(NC(=O)C3=NN(c4ccccc4)C(=O)CC3)n2)cc1,-96.7*
Cc1cccn2c(=O)c(C=Nc3ccc(Cl)cc3)c(NCCO)nc12,-90.9*
O=C1/C(=C\c2ccc3c(c2)OCO3)CCC/C1=C/c1ccc2c(c1)OCO2,-93.5*
SMILES,aSyn UTR act
Cc1cnc(NC(=O)CCc2ccccc2)s1,-382.6*
Cc1c(C)n(CCc2ccccc2)c2ncnc(NCCCO)c12,-140.8*
Cc1cc(/C=N/n2cnnc2)c(C)n1-c1ccc(OCc2ccccc2F)cc1,-81.9*
O=[N+]([O-])c1ccc(N/N=C/c2sc(N3CCOCC3)nc2-c2ccccc2)c(S(=O)(=O)Nc2ccc(Cl)cc2)c1,75.8
O=C(Nc1nc2cc3c(cc2s1)OCO3)c1ccco1,79.8
CCN1CCN(C(=O)c2cc3c(s2)-c2c(C)cccc2OC3)CC1,-141.1*
COCCn1c(=O)[nH]c2cc(C(=O)Nc3cccc(F)c3)ccc2c1=O,-112.7*
Cc1cc2ncc(-c3ccc(Cl)cc3)c(N)n2n1,-116.8*
CC(O)/C=C/c1ccc2ccccc2n1 (stereo unspecified),-153.6*
COc1ccc(C2CC(c3cccs3)=Nc3ccccc3S2)cc1 (stereo unspecified),-163.4*
O=[N+]([O-])c1ccc(N/N=C\c2cccnc2)nc1,-84.2*
COc1cc(C)ccc1OCCCOc1ccccc1Br,-149.0*
COc1cc(C2CC(c3cccs3)=NN2C(=O)CCl)ccc1OC(F)F (stereo unspecified),107.1
